Test results reported in PubChem BioAssay AID1159580 (chemical genetic matrix, 2015).
About 2,000 (36%) of roughly 5,500 compounds were called active. Another 18% or so got no clear call; they are omitted. Rule as the data show it: active = normalized growth mostly below about 0.91 (no sharp cut-off); inconclusive = no clear call, values can overlap the other calls; inactive = mostly above about 0.92. This is one part of the list.

Experiment: chemical genetic growth profiling, strain panel (AID 1159580);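 also: tested at 20 µM; growth read once vehicle control cultures reached saturation at 30 °C; 1 = growth at the plate median or of vehicle wells; lower values mean less growth of the strain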
Conditions: S. cerevisiae deletion strains, growth OD

Measured: normalized growth

CC(C)NCC(O)COc1ccc(CCOCC2CC2)cc1 (configuration not stated)
inactive: locus YAL040C, strain CLN3, active compounds read low 1.05 | locus YCL061C, strain MRC1 (second series), active compounds read low 1 | locus YER002W, strain NOP16, active compounds read low 1.03 | locus YGR078C, strain PAC10, active compounds read low 0.994 | locus YMR307W, strain GAS1, active compounds read low 0.998 | locus YNL153C, strain GIM3, active compounds read low 1.01 | locus YNL175C, strain NOP13, active compounds read low 1.02 | locus YNL197C, strain WHI3, active compounds read low 1.03 | locus YNL224C, strain SQS1, active compounds read low 1.01 | locus YOR083W, strain WHI5 (second series), active compounds read low 1.05 | locus YPL055C, strain LGE1, active compounds read low 0.998 | locus YPL241C, strain CIN2, active compounds read low 1
